For 69 molecules, Inhibition results are on record in ChEMBL document CHEMBL4513149, “CO-ADD screening of MMV (CH) - MMV compounds” (2021).

Molecules are shown by their SMILES. Potency and affinity values are given separately.

One assay deals with Klebsiella pneumoniae. Particulars: Concentration 20 uM; ASSAY_TEST Inhibition of Bacterial Growth; detection method Absorption (OD600); MEDIA CAMHB; plate type 384well; NBS; CORNING #3640; time 18 hr.
Another assay relates to Candida albicans. Particulars: 20 µM.
The next assay has as its system Cryptococcus neoformans. Particulars: Concentration 20 uM; ASSAY_TEST Inhibition of Fungal Growth; detection method Resazurin; Absorption (OD600-OD570); plate type 384well; NBS; CORNING #3640. For orientation: Alamar Blue is a resazurin reagent that responds to reducing activity.

In the case of `O=C(Nc1ccc(F)c(-c2nc3cc(-c4ccccc4)cnc3[nH]2)c1)N1CCCC1`, the Inhibition with Klebsiella pneumoniae was 7.38%; in the assay with Candida albicans it was 49.9%; with Cryptococcus neoformans, -3.95%.
For `NS(=O)(=O)c1cccc(-c2ccc3ncc(N4CCOCC4)nc3c2)c1` the same measures were 17.56%, 4.12% and -9.08%.
For `O=C(NC1CC1)c1ccc(N2CCOc3ccc(Cl)cc32)s1` the same measures were 15.81%, 6.64% and 31.76%.
`O=C(NC1CCCCC1)N1CCN(Cc2ccc3c(c2)OCO3)CC1`: the Inhibition was 10.77% in the assay on Klebsiella pneumoniae, 0.64% in the assay on Candida albicans and -16.64% in the assay on Cryptococcus neoformans.
For `Cc1cc(Nc2ccc(C(F)(F)F)cc2)n2ccnc2n1` the same measures were 6.21%, 3.67% and 2.17%.
In the same order, the values of `CC(C)n1ncc2c(C(=O)NCC(c3cccs3)N3CCOCC3)cc(-c3ccccc3)nc21` (configuration not stated) are 8.44%, 4.59% and -15.65%.
In the case of `CCn1ncc2c(NC3CCOCC3)c(CNC(=O)c3ccnn3C)c(C)nc21`, the values for the Inhibition with Klebsiella pneumoniae, with Candida albicans and in the assay on Cryptococcus neoformans were -4.12%, 0.07% and -8.07%, respectively.
For the molecule `Cl.NCCCC(N)(C(=O)O)C(F)F.O` (configuration not stated) [EFLORNITHINE HYDROCHLORIDE], the results for the Inhibition in the assay with Klebsiella pneumoniae, in the assay with Candida albicans and with Cryptococcus neoformans were 11.19%, 2.7% and -9.22%, respectively.
In the same order, the values of `O=C(NCc1cc(Cl)cc(Cl)c1)c1c(C(F)(F)F)nc2ccccn12` are 15.19%, 8.03% and -5.43%.
In the same order, the values of `c1ccc2c(c1)CN(CC1CC1)CC1(CCN(Cc3c[nH]c4cnccc34)CC1)O2` are 8.97%, 4.16% and -4.09%.
As to `CC1(C)Cc2c(c(N3CCOCC3)nc3snc(Br)c23)CO1`, the Inhibition in the assay on Klebsiella pneumoniae was 3.58%; with Candida albicans it was 13.1%; in the assay on Cryptococcus neoformans, -2.44%.
In the same order, the values of `Cc1cc(Nc2ccncc2)n2nc(C)c(-c3ccccc3Cl)c2n1` are 15.32%, 1.91% and -9.03%.
For `Cc1cc(C(=O)Nc2cnn(Cc3ccc(Cl)cc3Cl)c2)no1` the same measures were -11.81%, 11.5% and -4.75%.
For `Nc1ncc(-c2ccc(C(F)(F)F)nc2)cc1-c1ccc(C(F)(F)F)nc1` the same measures were -7.95%, 5.26% and -5.78%.
Consider `COc1cncc(-c2cncc(N3CCN(c4ccncc4)CC3)n2)c1`, for which the Inhibition in the assay with Klebsiella pneumoniae is 19.7%; in the assay with Candida albicans, 3.12%; in the assay with Cryptococcus neoformans, 4.32%.
As to `Cc1cc(O)nc(-n2nc(C)cc2C)n1`, the Inhibition was 12% in the assay on Klebsiella pneumoniae, 69.6% in the assay with Candida albicans and -1.19% in the assay on Cryptococcus neoformans.
In the same order, the values of `O=C(OCc1ccccc1)N1CCC(c2cc(-c3ccncc3)c(-c3ccc(F)cc3)[nH]2)CC1` are 6.24%, 3.85% and -11.48%.
With `Cc1ccc2cc(C3NC(=O)c4ccccc4N3)c(Cl)nc2c1` (configuration not stated), the Inhibition is 19.35% with Klebsiella pneumoniae, 3.16% in the assay on Candida albicans and -7.26% with Cryptococcus neoformans.
In the case of `CCOc1ccc(-c2nc(CNCCc3ccc(F)cc3)cs2)cc1`, the Inhibition with Klebsiella pneumoniae was 12.06%; in the assay with Candida albicans, 7.53%; with Cryptococcus neoformans, -5.87%.
In the case of `CN1CCN(S(=O)(=O)c2ccc(-c3ccc4c(Nc5ncc(Cl)cn5)ccnc4c3)cc2)CC1`, the Inhibition was 7.93% in the assay on Klebsiella pneumoniae, 4.17% in the assay with Candida albicans and -3.42% in the assay on Cryptococcus neoformans.
In the same order, the values of `CCCn1nnc(NC(=O)COc2ccc(C3CCCCC3)cc2)n1` are 4.73%, 21.8% and -8.36%.
In the same order, the values of `CCCNC(=O)N1CCC2(CC1)CC(=O)c1cc(C)ccc1O2` are 17.38%, 2.86% and -8.06%.
In the same order, the values of `CC(C)C(NC(=O)Cc1cccc2ccccc12)C(=O)Nc1cccc(C#N)c1` (configuration not stated) are 13.86%, 6.6% and -4.4%.
`O=C(NC1CCN(c2ccnc3ccccc23)C1)c1cccc(C(F)(F)F)c1` (configuration not stated): the Inhibition was 12.02% with Klebsiella pneumoniae, 3.54% in the assay on Candida albicans and -3.95% in the assay on Cryptococcus neoformans.
`Nc1ncnc2c1ncn2C[C@@H](O)[C@@H](O)C(=O)O` [ERITADENINE]: the Inhibition with Klebsiella pneumoniae is 17.23%; with Candida albicans, 3.88%; with Cryptococcus neoformans, -6.54%.
For `CC(C)(C)OC(=O)N1CCC(Cn2nc(-c3cnc4ccccc4c3)c3c(N)ncnc32)CC1`, the Inhibition was 15.77% in the assay with Klebsiella pneumoniae, 2.29% in the assay on Candida albicans and -9.75% in the assay with Cryptococcus neoformans.
For `COc1cc(CN2CCC3(C=Cc4ccccc43)CC2)cc2c1OCO2` the same measures were -1.15%, -0.19% and -8.59%.
As to `CCN(CC)CCCN1CCN(C(=O)c2cccc(-c3noc(C(F)(F)F)n3)c2)CC1`, the Inhibition was 3.68% in the assay on Klebsiella pneumoniae, 1.48% in the assay on Candida albicans and -3.47% with Cryptococcus neoformans.
In the same order, the values of `CC1CCCCN1C(=O)NCCc1coc(-c2ccc(F)cc2)n1` (configuration not stated) are 15.76%, 3.66% and -14.62%.
In the same order, the values of `Cc1nn(C(=O)Nc2cccc(C(F)(F)F)c2)c(C)c1Sc1ncccn1` are 9.64%, 2.23% and -2.75%.
Turning to `CC(C(=O)Nc1ccc2oc(-c3ccncc3)nc2c1)c1ccccc1` (configuration not stated), the values for the Inhibition in the assay on Klebsiella pneumoniae, in the assay on Candida albicans and in the assay with Cryptococcus neoformans were 10.68%, 3.28% and -12.41%, respectively.
For `NC(=O)c1cc(-c2ccsc2)ccc1OCCOc1ccccc1` the same measures were 14.24%, 1.34% and -0.49%.
With `CN(C)c1cc(NC(=O)Nc2ccccc2)c2ccccc2n1`, the Inhibition in the assay on Klebsiella pneumoniae was -9.89%; in the assay on Candida albicans, 5.61%; in the assay on Cryptococcus neoformans it was -2.57%.
In the same order, the values of `CCCc1ccc(S(=O)(=O)Nc2ccc(CN3CCN(CC4CC4)CC3)cc2)cc1` are 16.66%, 4.6% and -0.39%.
Consider `COc1ccc(Cl)cc1NC(=O)CN(C)C(=O)c1cnn(-c2ccccc2)n1`, for which the Inhibition is 9.17% in the assay with Klebsiella pneumoniae, 6.95% in the assay with Candida albicans and -5.87% in the assay on Cryptococcus neoformans.
In the same order, the values of `NC(=O)c1cc(Br)ccc1OCCOc1ccccc1` are 10.17%, 10.7% and -9.83%.
In the same order, the values of `OC[C@H]1O[C@@H](n2c3ccc(Cl)cc3c3c(-c4cc5ccccc5o4)ncnc32)C(O)[C@H]1O` (some centres not stated) are 8.56%, 8.5% and 3.55%.
In the same order, the values of `c1ccc(-c2cc(N3CCCCC3)c3ccccc3n2)nc1` are 14.97%, -0.2% and -6.72%.
As for `Cc1ccc(NC(=O)c2cc(S(=O)(=O)NC(C)(C)C)ccc2C)nc1`, the Inhibition was 13.76% in the assay with Klebsiella pneumoniae, 1.54% in the assay with Candida albicans and -5.42% in the assay with Cryptococcus neoformans.
In the case of `O=C(Nc1nnc(S)s1)c1cc(Br)ccc1Cl`, the Inhibition is 6.18% in the assay on Klebsiella pneumoniae, 4.73% in the assay on Candida albicans and -3.6% in the assay on Cryptococcus neoformans.
Turning to `COc1ccc(C2(C(=O)Nc3ccc(Br)cc3)CCCC2)cc1`, the Inhibition was 17.05% with Klebsiella pneumoniae, 4.64% in the assay on Candida albicans and -2.31% with Cryptococcus neoformans.
For the molecule `CC(C)NCC(=O)Nc1cccc(C(=O)Nc2cccc(C(F)(F)F)c2)c1`, the results for the Inhibition with Klebsiella pneumoniae, in the assay with Candida albicans and in the assay on Cryptococcus neoformans were 10.29%, 3.29% and -11.79%, respectively.
With `CC(C)(C)c1cc(C(=O)Nc2cccnc2)cc(C(=O)Nc2cccnc2)c1`, the Inhibition in the assay with Klebsiella pneumoniae was 16.7%; with Candida albicans, 3.35%; in the assay with Cryptococcus neoformans, -7.29%.
In the same order, the values of `CCCS(=O)(=O)N1CCC(CO)(Cc2ccccc2C(F)(F)F)CC1` are 9.23%, 3.76% and -2.93%.
As for `CC1=Nc2ccc(Cl)cc2C(c2ccccc2)N1CCNC(=O)CN(C)C` (configuration not stated), the Inhibition with Klebsiella pneumoniae was 16.36%; in the assay on Candida albicans, 1.95%; in the assay on Cryptococcus neoformans it was 10.1%.
As for `c1ccc(-c2[nH]c3ccccc3c2C(c2ccccn2)N2CCCC2)cc1` (configuration not stated), the Inhibition was 11.72% in the assay with Klebsiella pneumoniae, 1.35% with Candida albicans and -10.11% in the assay on Cryptococcus neoformans.
On to `CC(=O)Nc1ccc(NC(=O)c2cc(-c3cc(Cl)ccc3O)n[nH]2)cc1`, for which the Inhibition with Klebsiella pneumoniae is -16.31%; in the assay on Candida albicans it was 54.8%; with Cryptococcus neoformans, 0.66%.
For `O=C(NCc1nnc2n1CCCCC2)c1ccc(-c2ccc(F)cc2)o1` the same measures were 6.05%, 3.81% and 6.1%.
In the same order, the values of `Cn1ncc2c(N3CCOCC3)nc(NCCc3c[nH]c4ccccc34)nc21` [TDR79432] are 9.02%, 4.1% and -8.59%.
In the same order, the values of `COc1ccccc1C(C)NCC(=O)Nc1cc(C(F)(F)F)ccc1Cl` (configuration not stated) are 14.48%, 1.66% and -4.09%.
For the molecule `CC(C)(C)n1nc(-c2ccccc2)c2c(N)ncnc21`, the results for the Inhibition in the assay with Klebsiella pneumoniae, in the assay with Candida albicans and with Cryptococcus neoformans were 1.67%, 1.46% and -15.8%, respectively.
`Cc1nc(-c2cccc(NCc3ccccc3)c2)[nH]c1C`: the values for the Inhibition in the assay with Klebsiella pneumoniae, with Candida albicans and in the assay with Cryptococcus neoformans were 18.74%, 2.98% and -12.15%, respectively.
In the same order, the values of `O=C1[C@@H](Oc2ccccc2)[C@@H](c2ccc(Cl)cc2)N1CCn1cnc2c(NCc3ccccc3)ncnc21` are 2.13%, 33.5% and -6.99%.
For `Clc1ccc(CN2CCN(C3=NCCN3)CC2)cc1Cl` the same measures were 16.63%, 2.1% and -10.37%.
For `CCc1ccc([C@@H]2C[C@H](C(F)(F)F)n3ncc(C(=O)NCc4ccc(OC)cc4)c3N2)cc1` the same measures were 2.88%, 5.42% and -1.28%.
Turning to `Nc1ncnc2c1c(Cc1cccc3ccccc13)nn2CC1CCNCC1`, the Inhibition with Klebsiella pneumoniae is -3.02%; with Candida albicans, 2.11%; with Cryptococcus neoformans it was -1.33%.
In the case of `CCOc1ccc(OCC(=O)Nc2cc(C)cc(C)c2)cc1`, the Inhibition is 6.85% with Klebsiella pneumoniae, 9.23% with Candida albicans and -6.41% with Cryptococcus neoformans.
Consider `COC(=O)c1cccc2oc(-c3cccc(OC)c3NC(=O)c3cc(-c4ccccc4)on3)nc12`, for which the figures for the Inhibition with Klebsiella pneumoniae, with Candida albicans and with Cryptococcus neoformans were 13.16%, 8.19% and -3.51%, respectively.
For `Cc1cc(C)nc(-n2nc(C)cc2Nc2ccccc2)n1`, the values for the Inhibition in the assay on Klebsiella pneumoniae, in the assay with Candida albicans and in the assay with Cryptococcus neoformans were 15.33%, 11.7% and 39.43%, respectively.
Regarding `CCn1cnc2c(Nc3cc(F)cc(F)c3)nc(C#N)nc21`, the Inhibition in the assay with Klebsiella pneumoniae is 8.51%; in the assay on Candida albicans it was 3.4%; with Cryptococcus neoformans it was -1.23%.
In the same order, the values of `Cc1ccc(NC(=O)c2nc[nH]c2C(=O)Nc2nc3ccccc3[nH]2)c(C)c1` are 13.9%, 23.3% and -8.94%.
For `CN1CCCN(C(c2ccccc2)c2ccc(Cl)cc2)CC1` (configuration not stated) [HOMOCHLORCYCLIZINE] the same measures were 10.44%, 2.84% and -6.27%.
For `Cc1nc(-c2ccccn2)nc(NCCc2ccc(S(C)(=O)=O)cc2)c1Cl` the same measures were 10.15%, 4.79% and 2.36%.
With `O=[N+]([O-])c1cn2c(n1)OC[C@@H](OCc1ccc(OC(F)(F)F)cc1)C2` [PRETOMANID], the Inhibition with Klebsiella pneumoniae was 14.31%; in the assay on Candida albicans, 4.06%; in the assay with Cryptococcus neoformans, -5.11%.
In the same order, the values of `Cc1c[nH]c(CCNC(=O)c2cc(-c3ccc(Cl)cc3)cs2)n1` are 19.09%, 2.87% and -12.96%.
For `O=C(c1ccc(F)cc1)N(CCNc1ccccc1)c1ccccc1` the same measures were 12.15%, 5.49% and -9.35%.
As for `CNc1snc(C)c1C(=O)NCCOc1ccc(OC)cc1`, the results for the Inhibition in the assay on Klebsiella pneumoniae, in the assay on Candida albicans and with Cryptococcus neoformans were 10.83%, 3.15% and 1.78%, respectively.
For the molecule `O=C(c1cc2ccccc2o1)N1CCN(Cc2ccc3c(c2)OCO3)CC1`, the figures for the Inhibition with Klebsiella pneumoniae, in the assay on Candida albicans and in the assay on Cryptococcus neoformans were 9.23%, -0.54% and -15.32%, respectively.
For `Brc1c(-c2ccc3c(c2)OCO3)nc2ncccn12` the same measures were 12.72%, 3.56% and -13.08%.

The term Inhibition denotes the change of the read-out against control, counted positive when it falls.
